Source: PubChem BioAssay (several laboratories)
Dyrk1A ADPGlo: rat Dyrk1A kinase inhibitors, primary screen, biochemical, single point, plate reader; 0.43% of 310,000 active; AID 504441, 2011; Dual specificity tyrosine-phosphorylation-regulated kinase 1A (Rattus norvegicus), Q63470; ADP-Glo luminescence, NFATc1 peptide; inhibition, % at 12.5 µM; in the data active means inhibition above about 50%;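 further: plate controls were vehicle with enzyme for no effect and no enzyme for full effect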
HSF1 inh: HSF1 inhibitors in luciferase reporter cells, primary screen, cell-based, NIH3T3, luminescence | NIH3T3-HGL HSE-luciferase, MG132-induced, luminescence 8 h; active compounds read low | activity change, negative = inhibition, % at 7.5 µM (by protocol) | 0.77% of 300,000 active | AID 2098, 2009;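 active means more than half of replicate wells show activity change below -50%, luminescence cut by over half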;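 further: luciferase reports HSF-1 transcriptional activity via heat shock element; 0% = median of DMSO wells and -100% = zero luminescence signal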
HSF-1 act: HSF-1 activators, primary screen, NIH3T3-HGL cells, MG132 stress, luminescence, single point; NIH3T3-HGL HSF-1 luciferase reporter, 8 h; 100% = twice DMSO control signal; activation, % at 9 µM; 1.7% of 300,000 active;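 active means mean replicate activation of at least 50% with a set share of replicates each reaching 50%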;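 further: 0% = median of the neutral control wells and 100% = twice that signal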
aDG glyco act: activators of alpha-DG glycosylation, primary screen, uHTS, Pro5-aDG cells, AlphaScreen | activation, % at 10 µM | 0.22% of 360,000 active | AID 624168, 2012 | alpha-DG glycosylation AlphaScreen (IIH6); 0% Pro5, 100% B10-LARGE cell signal;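 active means activation of at least 8% versus controls, or a plate z-score of at least 8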;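 further: Pro5 are CHO cells carrying HIG-tagged alpha-DG that lacks glycosylation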
GC-B act: human GC-B receptor activators, primary screen, HEK293 GC-B cells, cGMP TR-FRET, EC30 CNP; activation, % at 10 µM; Atrial natriuretic peptide receptor 2 (Homo sapiens), P20594; 0.11% of 370,000 active; 0% at EC30 CNP, 100% saturating CNP; AID 1920062, 2024;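 active means activation at 10 µM reaching about 35% in either raw or pattern-adjusted values, limit read from the data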
NPR1 activator: GC-A stimulated cGMP production enhancers – HEK293 GC-A cells, cGMP TR-FRET, EC30 ANP, primary screen. AID 1671463, 2021. 0% at EC30 ANP, 100% saturating ANP. 0.14% of 370,000 active. activation, % at 10 µM. Atrial natriuretic peptide receptor 1 (Homo sapiens), P16066; in the data active means activation above about 40%
Active calls of the source: *. Compounds with a hit are over-represented: about 2.5% of the library has one in this group of screens.

Screening C=CCn1c(SCc2cc([N+](=O)[O-])cc3c2OCOC3)nc2cc(C(=O)O)ccc2c1=O returned Dyrk1A ADPGlo 1.8, HSF1 inh 28.8, HSF-1 act 63.3*, aDG glyco act -0.1, GC-B act -6.3 and NPR1 activator -2.5.
Screening CSc1cccc(NC(=O)CN(C)S(=O)(=O)c2ccccc2)c1 returned HSF1 inh 21.3, HSF-1 act 66.7*, aDG glyco act 0.3, GC-B act -1.0 and NPR1 activator 0.9.
Screening CCC(=O)Nc1ccc(NC(=O)c2cc3ccccc3o2)cc1 returned Dyrk1A ADPGlo 1.3, aDG glyco act 0.1, GC-B act 6.3 and NPR1 activator -1.9.
Screening O=C(c1ccco1)N1CCN(c2ncnc3c(-c4ccccc4)nsc23)CC1 returned Dyrk1A ADPGlo 0.6, HSF1 inh 27.5, HSF-1 act 50.9*, aDG glyco act 0.0, GC-B act -4.3 and NPR1 activator 4.8.
Cn1cc(/C=N/NC(=O)c2ccccc2O)c2ccccc21 was read as HSF1 inh -9.6, HSF-1 act 4.2, aDG glyco act 0.0, GC-B act 1.5 and NPR1 activator -1.6.
Screening CCOc1cc(C(=O)O/N=C(\N)c2ccccn2)cc(OCC)c1OCC returned Dyrk1A ADPGlo -1.5, HSF1 inh 6.6, HSF-1 act -7.7, aDG glyco act 0.2, GC-B act 1.6 and NPR1 activator 0.5.
COc1cc(=O)[nH]c(SCC(=O)Nc2nc3c(s2)CCCC3)n1 was read as Dyrk1A ADPGlo 10.7, HSF1 inh -85.7*, HSF-1 act -88.9, aDG glyco act 0.0, GC-B act 1.1 and NPR1 activator -3.5.
`COc1ccc(CCNC(=O)c2cc(C(=O)c3cc(C)ccc3O)cn(CCc3ccc(OC)cc3)c2=O)cc1` gave Dyrk1A ADPGlo -8.3, HSF1 inh -3.6, HSF-1 act -8.5, aDG glyco act -0.3, GC-B act 8.3 and NPR1 activator -3.8.
`Cc1ccc(S(=O)(=O)Nc2cccc3ncccc23)s1` gave Dyrk1A ADPGlo -4.9, HSF1 inh 132.1, HSF-1 act 107.7* and aDG glyco act -0.4.
COc1ccccc1NC1=C(Cl)C(=O)N(C2CCCCC2)C1=O was read as Dyrk1A ADPGlo 0.9, HSF1 inh -84.7*, HSF-1 act -87.4, aDG glyco act 0.1, GC-B act -3.9 and NPR1 activator 6.8.
`CC(C)c1ccc(N(C(=O)c2csnn2)C(C(=O)NC2CCCC2)c2cccnc2)cc1` (stereo unspecified) gave Dyrk1A ADPGlo -5.2, HSF1 inh 2.5, HSF-1 act 5.3, aDG glyco act 0.0, GC-B act -5.3 and NPR1 activator -4.8.
For O=C(NNC(=S)Nc1ccc(Cl)cc1)c1ccccc1OC(F)F the results were Dyrk1A ADPGlo 15.7, HSF1 inh 19.3, HSF-1 act 59.3*, aDG glyco act 0.3, GC-B act 2.1 and NPR1 activator -2.1.
Screening O=c1cc(-c2ccccc2Cl)oc2ccc([N+](=O)[O-])c(O)c12 returned Dyrk1A ADPGlo 22.1, HSF1 inh -8.4, HSF-1 act -10.9, aDG glyco act -0.4, GC-B act 0.3 and NPR1 activator -3.2.
For Cc1ccc(Nc2nc(-c3ccccc3)c(CC(=O)O)s2)cc1 the results were Dyrk1A ADPGlo 10.6, HSF1 inh 36.0, HSF-1 act 63.4*, aDG glyco act -0.2, GC-B act -2.4 and NPR1 activator 1.6.
CC1(C)CC(=O)C=C(c2ccc3[nH]ccc3c2)C1 was read as Dyrk1A ADPGlo 13.2, HSF1 inh 25.9, HSF-1 act 12.0, aDG glyco act 0.3, GC-B act -0.1 and NPR1 activator -0.2.
`Cc1ccc(-n2nnc3c(SCC(=O)NCC4CCCO4)ncnc32)cc1` (stereo unspecified) gave Dyrk1A ADPGlo 6.6, HSF1 inh 46.1, HSF-1 act inconclusive and aDG glyco act -0.4.
For COc1cccc2cc(C(=O)NCc3ccco3)c(=O)oc12 the results were Dyrk1A ADPGlo -2.0, HSF1 inh 7.5, HSF-1 act 0.8, aDG glyco act 0.2, GC-B act 0.4 and NPR1 activator 3.0.
Screening Cc1noc(C)c1CSCC(=O)Nc1ccc(S(=O)(=O)C(F)F)cc1 returned Dyrk1A ADPGlo -0.6, HSF1 inh -57.6*, HSF-1 act -68.7, aDG glyco act -0.3, GC-B act 3.0 and NPR1 activator 0.3.
O=C(O)CCC(=O)NCCn1c(-c2ccccc2)csc1=Nc1ccccc1 was read as Dyrk1A ADPGlo -2.3, HSF1 inh 28.6, HSF-1 act 69.5*, aDG glyco act 0.3, GC-B act 0.5 and NPR1 activator 0.4.
For O=C(c1cccc(-c2nnc(-c3ccccc3)o2)c1)N1CCCCC1 the results were Dyrk1A ADPGlo -3.0, HSF1 inh 39.5, HSF-1 act 56.9*, aDG glyco act 0.4, GC-B act 6.4 and NPR1 activator -1.7.
Screening FC(F)(F)c1nnc(-c2ccccc2)nc1Sc1ccccc1 returned Dyrk1A ADPGlo 0.8, HSF1 inh 260.9, HSF-1 act 260.1*, aDG glyco act -0.3, GC-B act -1.4 and NPR1 activator 0.7.
Screening C=C1C(=O)[C@]23C[C@H]1CC[C@H]2[C@]1(C)CCC[C@@](C)(C(=O)OC)[C@H]1C[C@@H]3O returned GC-B act 38.0* and NPR1 activator 18.7.
For Cc1ccc(OC(C)C(=O)Nc2ccc(C)c(S(=O)(=O)Nc3ccc(C)cc3C)c2)cc1 (stereo unspecified) the results were Dyrk1A ADPGlo -3.0, HSF1 inh 9.0, HSF-1 act 20.9, aDG glyco act 0.5, GC-B act 0.8 and NPR1 activator -6.7.
For O=C(CCS(=O)(=O)c1cccc2nonc12)Nc1cccc2c1CCCC2 the results were Dyrk1A ADPGlo 4.0, HSF1 inh 2.3, HSF-1 act 3.1, aDG glyco act -0.1, GC-B act 3.5 and NPR1 activator -0.1.
For CCOC(=O)C1=C(COC(=O)CCS(=O)(=O)c2ccc(C)cc2)NC(=O)NC1C (stereo unspecified) the results were Dyrk1A ADPGlo 5.8, aDG glyco act -0.3, GC-B act -2.2 and NPR1 activator -4.0.
`CC(=O)Nc1cccc(NC(=O)c2ccc([N+](=O)[O-])cc2Cl)c1` gave Dyrk1A ADPGlo 21.6, HSF1 inh 8.0, HSF-1 act 0.8, aDG glyco act 0.0, GC-B act 0.2 and NPR1 activator 0.4.
